Measurements from PubChem BioAssay AID1159580 (chemical genetic matrix, 2015).
Several values for one entry are separate records, joined by “and”; a condition that tells them apart may be missing. Identical values can stand only once. The whole screen tested about 5,500 compounds, of which about 2,000 (36%) were called active. About 18% were inconclusive and are not listed. No stated cut-off is given here; in the data, active means normalized growth mostly below about 0.91 (no sharp cut-off); inconclusive means no clear call, values can overlap the other calls; inactive means mostly above about 0.92. Some of the results follow.

Experiment: chemical genetic growth profiling, strain panel (AID 1159580);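 further: tested at 20 µM; growth read once vehicle control cultures reached saturation at 30 °C; 1 = growth at the plate median or of vehicle wells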
Settings: S. cerevisiae deletion strains, growth OD

Measured: normalized growth

O=C(O)/C=C(\CC(=O)O)C(=O)O
inactive: locus YAL013W, strain DEP1, stronger effect = lower value 0.995 | locus YAL021C, strain ccr4, stronger effect = lower value 0.998 | locus YAL026C, strain drs2, stronger effect = lower value 1 | locus YAL030W, strain snc1, stronger effect = lower value 0.993 | locus YBL061C, strain skt5, stronger effect = lower value 0.994 | locus YBR009C, strain hhf1, stronger effect = lower value 1 | locus YBR021W, strain FUR4, stronger effect = lower value 0.981 | locus YBR023C, strain chs3, stronger effect = lower value 0.992 | locus YBR171W, strain sec66, stronger effect = lower value 0.989 | locus YBR229C, strain ROT2, stronger effect = lower value 0.993 | locus YBR231C, strain swc5, stronger effect = lower value 0.998 | locus YBR279W, strain paf1, stronger effect = lower value 1.01 | locus YCL011C, strain gbp2, stronger effect = lower value 1 | locus YCL016C, strain dcc1, stronger effect = lower value 1.01 | locus YCL029C, strain bik1, stronger effect = lower value 0.968 | locus YCL061C, strain MRC1, stronger effect = lower value 0.987 | locus YCL069W, strain vba3, stronger effect = lower value 1 | locus YCR088W, strain abp1, stronger effect = lower value 0.99 | locus YDL005C, strain med2, stronger effect = lower value 0.98 | locus YDL035C, strain GPR1, stronger effect = lower value 1 | locus YDL040C, strain nat1, stronger effect = lower value 0.985 | locus YDL074C, strain BRE1, stronger effect = lower value 0.998 | locus YDL101C, strain DUN1, stronger effect = lower value 1 | locus YDL134C, strain PPH21, stronger effect = lower value 1.01 | locus YDL185W, strain tfp1, stronger effect = lower value 1 | locus YDL192W, strain arf1, stronger effect = lower value 0.997 | locus YDR001C, strain nth1, stronger effect = lower value 0.995 | locus YDR069C, strain doa4, stronger effect = lower value 1.01 | locus YDR101C, strain arx1, stronger effect = lower value 0.991 | locus YDR137W, strain rgp1, stronger effect = lower value 1.02 | locus YDR159W, strain sac3, stronger effect = lower value 0.96 | locus YDR162C, strain NBP2, stronger effect = lower value 1.05 | locus YDR195W, strain ref2 0.969 | locus YDR297W, strain sur2, stronger effect = lower value 0.996 | locus YDR318W, strain mcm21, stronger effect = lower value 0.981 | locus YDR334W, strain swr1, stronger effect = lower value 0.981 | locus YDR335W, strain msn5, stronger effect = lower value 0.999 | locus YDR388W, stronger effect = lower value 0.973 | locus YDR392W, strain spt3, stronger effect = lower value 0.992 | locus YDR502C, strain sam2, stronger effect = lower value 0.984 | locus YEL003W, strain gim4, stronger effect = lower value 1 | locus YEL037C, strain rad23, stronger effect = lower value 0.994 | locus YEL061C, strain CIN8 (second series), stronger effect = lower value 1 | locus YEL061C, strain CIN8, stronger effect = lower value 0.996 | locus YER015W, strain faa2, stronger effect = lower value 0.998 | locus YER016W, strain bim1, stronger effect = lower value 0.984 | locus YER110C, stronger effect = lower value 0.982 | locus YER111C, strain swi4, stronger effect = lower value 0.991 | locus YER155C, strain BEM2 (second series), stronger effect = lower value 0.983 | locus YER155C, strain BEM2, stronger effect = lower value 0.989 | locus YER167W, strain BCK2, stronger effect = lower value 0.978 | locus YFR010W, strain ubp6, stronger effect = lower value 0.991 | locus YGL078C, strain dbp3, stronger effect = lower value 0.984 | locus YGL086W, strain mad1, stronger effect = lower value 0.987 | locus YGL167C, strain pmr1, stronger effect = lower value 0.986 | locus YGL173C, strain kem1, stronger effect = lower value 0.997 | locus YGL227W, strain vid30, stronger effect = lower value 0.98 | locus YGL240W, strain doc1, stronger effect = lower value 0.974 | locus YGL248W, strain PDE1, stronger effect = lower value 1.03 | locus YGL253W, strain hxk2, stronger effect = lower value 1 | locus YGR135W, strain pre9, stronger effect = lower value 1.02 | locus YGR252W, strain gcn5, stronger effect = lower value 1.03 | locus YHR013C, strain ard1, stronger effect = lower value 0.999 | locus YHR027C, strain rpn1, stronger effect = lower value 0.993 | locus YHR030C, strain SLT2, stronger effect = lower value 0.987 and 1.01 | locus YHR079C, strain IRE1 (second series), stronger effect = lower value 0.968 | locus YHR079C, strain IRE1, stronger effect = lower value 1.01 | locus YHR094C, strain hxt1, stronger effect = lower value 0.968 | locus YHR129C, strain ARP1, stronger effect = lower value 1 | locus YHR142W, strain chs7, stronger effect = lower value 1.01 | locus YHR200W, strain rpn10, stronger effect = lower value 0.991 | locus YIL066C, strain RNR3, stronger effect = lower value 1.01 | locus YIL073C, strain SPO22, stronger effect = lower value 0.952 | locus YIL125W, strain kgd1, stronger effect = lower value 0.979 | locus YIR030C, strain dcg1, stronger effect = lower value 0.97 | locus YJL092W, strain hpr5, stronger effect = lower value 0.994 | locus YJL095W, strain BCK1 (second series), stronger effect = lower value 0.997 | locus YJL095W, strain BCK1, stronger effect = lower value 1.05 and 1 | locus YJL115W, strain asf1, stronger effect = lower value 0.998 | locus YJL129C, strain trk1, stronger effect = lower value 0.996 | locus YJL134W, strain LCB3, stronger effect = lower value 0.993 | locus YJL154C, strain vps35, stronger effect = lower value 0.994 | locus YJL164C, strain tpk1, stronger effect = lower value 1.02 | locus YJL166W, strain qcr8, stronger effect = lower value 0.998 | locus YJL168C, strain set2, stronger effect = lower value 0.969 | locus YJL187C, strain SWE1 (second series), stronger effect = lower value 1.02 | locus YJL187C, strain SWE1, stronger effect = lower value 0.997 | locus YJR043C, strain POL32, stronger effect = lower value 1 | locus YJR066W, strain TOR1, stronger effect = lower value 0.972 | locus YJR075W, strain HOC1, stronger effect = lower value 1.03 | locus YKL009W, strain mrt4, stronger effect = lower value 0.957 | locus YKL068W, stronger effect = lower value 0.981 | locus YKL085W, strain MDH1 (second series), stronger effect = lower value 0.989 | locus YKL085W, strain MDH1, stronger effect = lower value 0.989 | locus YKL160W, strain elf1, stronger effect = lower value 0.993 | locus YKR001C, strain vps1, stronger effect = lower value 0.956 | locus YKR026C, strain gcn3, stronger effect = lower value 0.993 | locus YKR091W, strain srl3, stronger effect = lower value 0.999 | locus YLL001W, strain dnm1, stronger effect = lower value 1.01 | locus YLL026W, stronger effect = lower value 0.988 | locus YLL041C, strain sdh2, stronger effect = lower value 1 | locus YLR027C, strain aat2, stronger effect = lower value 0.996 | locus YLR039C, strain RIC1, stronger effect = lower value 1.02 | locus YLR058C, strain SHM2, stronger effect = lower value 1.01 | locus YLR102C, strain apc9, stronger effect = lower value 0.974 | locus YLR113W, strain HOG1, stronger effect = lower value 1.01 | locus YLR221C, strain rsa3, stronger effect = lower value 0.976 | locus YLR258W, strain gsy2, stronger effect = lower value 0.986 | locus YLR262C, strain YPT6 (second series), stronger effect = lower value 1.01 | locus YLR262C, strain YPT6, stronger effect = lower value 1.02 | locus YLR268W, strain sec22, stronger effect = lower value 0.977 | locus YLR320W, strain mms22, stronger effect = lower value 0.982 | locus YLR330W, strain CHS5, stronger effect = lower value 0.99 | locus YLR342W, strain FKS1 (second series), stronger effect = lower value 0.99 | locus YLR342W, strain FKS1, stronger effect = lower value 0.987 | locus YLR357W, strain rsc2, stronger effect = lower value 0.991 | locus YLR370C, strain arc18, stronger effect = lower value 0.997 | locus YLR371W, strain rom2, stronger effect = lower value 0.972 | locus YLR384C, strain iki3, stronger effect = lower value 0.984 | locus YLR418C, strain cdc73, stronger effect = lower value 1.01 | locus YML016C, strain PPZ1, stronger effect = lower value 0.986 | locus YML032C, strain rad52, stronger effect = lower value 0.986 | locus YML120C, strain ndi1, stronger effect = lower value 1 | locus YML124C, strain tub3, stronger effect = lower value 0.97 | locus YMR058W, strain fet3, stronger effect = lower value 0.997 | locus YMR078C, strain ctf18, stronger effect = lower value 0.975 | locus YMR125W, strain sto1, stronger effect = lower value 0.997 | locus YMR129W, stronger effect = lower value 0.996 | locus YMR205C, strain PFK2, stronger effect = lower value 1.01 | locus YMR223W, strain ubp8, stronger effect = lower value 0.996 | locus YMR231W, strain pep5, stronger effect = lower value 0.967 | locus YMR307W, strain GAS1, stronger effect = lower value 1.06 | locus YNL067W, strain RPL9B, stronger effect = lower value 1.03 | locus YNL071W, strain lat1, stronger effect = lower value 1 | locus YNL128W, strain TEP1, stronger effect = lower value 1 | locus YNL153C, strain GIM3, stronger effect = lower value 1.04 | locus YNL183C, strain NPR1, stronger effect = lower value 0.979 | locus YNL209W, strain ssb2, stronger effect = lower value 1 | locus YNL233W, strain BNI4, stronger effect = lower value 1.02 | locus YNL248C, strain rpa49, stronger effect = lower value 0.995 | locus YNL250W, strain rad50, stronger effect = lower value 0.982 | locus YNL271C, strain bni1, stronger effect = lower value 0.972 | locus YNL298W, strain CLA4, stronger effect = lower value 0.978 | locus YNL307C, strain MCK1, stronger effect = lower value 0.982 | locus YNL322C, strain KRE1 (second series), stronger effect = lower value 0.99 | locus YNL322C, strain KRE1, stronger effect = lower value 0.998 | locus YNR049C, strain mso1, stronger effect = lower value 0.992 | locus YNR052C, strain pop2, stronger effect = lower value 0.971 | locus YOL006C, strain TOP1, stronger effect = lower value 0.969 | locus YOL012C, strain htz1 0.984 | locus YOL147C, strain pex11, stronger effect = lower value 0.986 | locus YOR001W, strain rrp6, stronger effect = lower value 0.969 | locus YOR061W, strain CKA2, stronger effect = lower value 0.988 | locus YOR069W, strain VPS5, stronger effect = lower value 0.989 | locus YOR070C, strain gyp1, stronger effect = lower value 0.981 | locus YOR080W, strain dia2, stronger effect = lower value 0.985 | locus YOR083W, strain WHI5, stronger effect = lower value 1.01 | locus YOR106W, strain vam3, stronger effect = lower value 1.01 | locus YOR136W, strain idh2, stronger effect = lower value 0.98 | locus YOR144C, strain elg1, stronger effect = lower value 0.984 | locus YOR184W, strain ser1, stronger effect = lower value 0.999 | locus YOR231W, strain MKK1, stronger effect = lower value 1.05 | locus YOR265W, strain rbl2, stronger effect = lower value 0.995 | locus YOR270C, strain vph1, stronger effect = lower value 1.04 | locus YOR290C, strain snf2, stronger effect = lower value 0.964 | locus YOR316C, strain cot1, stronger effect = lower value 0.97 | locus YPL051W, strain arl3, stronger effect = lower value 0.989 | locus YPL055C, strain LGE1, stronger effect = lower value 1.03 | locus YPL078C, strain atp4, stronger effect = lower value 1 | locus YPL106C, strain sse1, stronger effect = lower value 0.997 | locus YPL240C, strain hsp82, stronger effect = lower value 0.996 | locus YPL241C, strain CIN2, stronger effect = lower value 0.993 | locus YPL256C, strain CLN2, stronger effect = lower value 1 | locus YPR119W, strain clb2, stronger effect = lower value 0.957 | locus YPR141C, strain kar3, stronger effect = lower value 0.975 | locus YPR163C, strain tif3, stronger effect = lower value 0.984 | locus YPR167C, strain met16, stronger effect = lower value 0.951 | strain wtn01, stronger effect = lower value 0.954
